Most compounds without a hit are left out; they make up all but 2.9% or so of the library.
EPAC1 ag val = human EPAC1 agonism, validation | O95398 | EPAC1 Rap1b BODIPY-GDP exchange, fluorescence | Potency, µM, for the others: max response, positive = active, usual class: activators | actives 1% (n = 16,000); also: nearly all actives have a fitted effect of over 70% in size
Target sequence (O95398 whole entry, looked up): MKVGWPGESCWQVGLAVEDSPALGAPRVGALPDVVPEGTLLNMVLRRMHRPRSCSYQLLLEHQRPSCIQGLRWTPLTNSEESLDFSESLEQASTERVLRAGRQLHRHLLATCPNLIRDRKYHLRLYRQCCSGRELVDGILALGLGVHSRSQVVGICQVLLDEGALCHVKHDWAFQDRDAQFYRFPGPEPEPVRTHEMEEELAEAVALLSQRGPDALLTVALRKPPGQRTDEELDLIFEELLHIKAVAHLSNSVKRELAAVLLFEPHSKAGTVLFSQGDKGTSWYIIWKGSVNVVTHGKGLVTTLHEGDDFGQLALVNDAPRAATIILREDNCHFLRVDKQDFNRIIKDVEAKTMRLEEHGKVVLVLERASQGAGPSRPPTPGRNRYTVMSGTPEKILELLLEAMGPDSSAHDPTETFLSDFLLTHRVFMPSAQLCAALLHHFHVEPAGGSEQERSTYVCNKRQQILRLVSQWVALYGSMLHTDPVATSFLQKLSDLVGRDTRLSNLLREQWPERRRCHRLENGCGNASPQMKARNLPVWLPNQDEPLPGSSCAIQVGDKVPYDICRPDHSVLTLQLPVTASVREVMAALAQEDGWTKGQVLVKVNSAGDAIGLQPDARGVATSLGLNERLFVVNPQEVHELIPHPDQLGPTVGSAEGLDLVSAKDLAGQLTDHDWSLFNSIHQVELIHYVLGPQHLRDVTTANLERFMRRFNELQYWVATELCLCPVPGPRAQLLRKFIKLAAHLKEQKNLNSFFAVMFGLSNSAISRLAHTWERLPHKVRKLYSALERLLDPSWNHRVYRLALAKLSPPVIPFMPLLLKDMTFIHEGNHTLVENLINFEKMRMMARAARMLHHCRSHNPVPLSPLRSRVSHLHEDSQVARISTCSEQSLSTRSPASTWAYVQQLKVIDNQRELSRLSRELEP
EPAC2 antag = validation of human EPAC2 antagonists; EPAC2 Rap1B BODIPY-GDP exchange, fluorescence; Q8WZA2; Potency, µM (highest dose often 112 µM), inactives show top-dose activity, negative = inhibition, hits mostly inhibitors; actives 1.7% (n = 16,000);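 also: 100% = activation by cAMP agonist control; nearly all actives have a fitted effect of over 40% in size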
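Normalized against a 6.5 mM cAMP agonist control, compounds were tested on 100 nM EPAC2 exchanging Rap1B-bound BODIPY-GDP (250 nM) for 50 uM GDP. Fluorescence drop (ex 480, em 540 nm) was tracked at room temperature over 30 min at 5-min intervals.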
* = called active by the depositor; i = inactive; ? = inconclusive; ! = a repeat was not active; [ ] = another dose, or the depositor's remark. Calls follow the shape of the dose curve; as a rule, active = well fitted curve in the direction sought with a large enough effect; inconclusive = small, poorly fitted or top-dose-only effect, or another doubt; inactive = no such curve, though single readings can be large; an effect the other way counts as inactive or inconclusive. Unless noted, % is scaled to controls: 0 for no effect and ±100 for the full control effect; potency is read from the fitted curve at half-maximal effect.

SMILES | EPAC1 ag val | EPAC2 antag
COCC(=O)N1CCC2(CCN(Cc3cc(C(F)(F)F)cc(C(F)(F)F)c3)CC2)CC1 | -65% | -25%
COc1ccc(C(=O)NCCN2Cc3cc(C)ccc3OC(C)C2)c(OC)n1 (centres undefined) | -7% | -32%
C=C[C@](C)(O)CCC1C(=C)CC(OC(C)=O)C2C(C)(C)CCCC12C (some centres undefined) | -116% | 10µM*
O=C(O)c1ccccc1Nc1cccc(C(F)(F)F)c1 | -59% | 35µM*!
CCCc1c(OCCCCc2nn[nH]n2)ccc(C(C)=O)c1O | 10% | 8.9µM*!
CCC(=O)NCc1nc(-c2cccc(NC(=O)c3ccc(C)s3)c2)oc1C | -14% | -20%
CC(=O)N1CCC2(CC1)CCN(C(c1ccccc1)c1ccccc1)CC2 | -63% | -30%
CCCC(=O)OC[C@@H](OC(=O)CCC)[C@@H](OC(=O)CCC)[C@H](Cn1c2nc(=O)[nH]c(=O)c-2nc2cc(C)c(C)cc21)OC(=O)CCC | ? | 119%
CCC1(C2CCN(Cc3ccc(C)s3)CC2)NC(=O)N(CC2COc3ccccc3O2)C1=O (centres undefined) | -12% | ?
c1ccc(-c2csc(-c3nc4ccccc4[nH]3)n2)cc1 | ? | -15%
COc1ccccc1C(=O)Nc1cccc(N2CCC(NCc3cnn(-c4ccccc4)n3)CC2)c1 | 11% | -9%
CCCCOCCOCCOCc1cc2c(cc1CCC)OCO2 | -3% | 50µM*!
NCCCC[C@H](NC(=O)[C@@H]1CCCN1C(=O)[C@@H]1CSSC[C@H](N)C(=O)N[C@@H](Cc2ccc(O)cc2)C(=O)N[C@@H](Cc2ccccc2)C(=O)N[C@@H](CCC(N)=O)C(=O)N[C@@H](CC(N)=O)C(=O)N1)C(=O)NCC(N)=O | -5% | -12%
COC(=O)c1c(OC)cc2c(c1C)Oc1c(Cl)c(O)c(Cl)c(C)c1C(=O)O2 | -78% | 4.5µM*
COc1ccc(C(=O)CC(=O)c2ccc(C(C)(C)C)cc2)cc1 | -40% | 3%
COCC(=O)Nc1cc(C(=O)N2CCN(C)C(c3ccccc3)C2)c2c(c1)nc(-c1ccncc1)n2C (centres undefined) | -9% | 3%
Cc1occc1C(=O)Nc1cccc(-c2nc(CNC(=O)c3cccc(C#CC(C)(C)O)c3)c(C)o2)c1 | -5% | -18%
COc1ccc(-n2c(=O)c(-c3cccs3)nc3cnc(Nc4ccccc4)nc32)cc1 | ? | 12%
COc1ccc2c(=O)c(OC)c(-c3ccccc3)oc2c1 | -8% | 11µM*
C=CC(C1=CC(=O)C(OC)=CC1=O)c1ccccc1 (centres undefined) | 18% | 35µM*
Oc1ccc(Cl)cc1Sc1cc(Cl)ccc1O | -30% | 50µM*
COC(=O)[C@@H]1C[C@@H](NC(=O)c2cccc3c(C)c(C)[nH]c23)CN1Cc1cccc2ccccc12 | -7% | -1%
CC1=C(C(=O)OC(C)C)[C@@H](c2cccc3nonc23)C([N+](=O)[O-])=C(C)N1 | -1% | -51%
C=CC[C@@H]1/C=C(\C)C[C@H](C)C[C@H](OC)[C@H]2O[C@@](O)(C(=O)C(=O)N3CCCC[C@H]3C(=O)O[C@H](/C(C)=C/[C@@H]3CC[C@@H](O)[C@H](OC)C3)[C@H](C)[C@@H](O)CC1=O)[C@H](C)C[C@@H]2OC | -64% | 79µM*
CC(=O)N[C@@H](CSC/C=C(\C)CC/C=C(\C)CC/C=C(\C)CCC=C(C)C)C(=O)O | -2% | 89µM*!
SMILES | EPAC1 ag val | EPAC2 antag
CCC(=O)Oc1ccc2c(c1)CC[C@@H]1[C@@H]2CC[C@]2(C)[C@@H](OC(=O)CC)CC[C@@H]12 | -19% | 27%
O.O.O.O.O.O.O.O=S(=O)([O-])[O-].[Co+2] | -32% | 50µM*
C=C1C[C@@]23C[C@@]1(O)CCC2[C@@]12C=CC(O)[C@](C)(C(=O)O1)C2C3C(=O)O (some centres undefined) | ? | -3%
CC(C)=CCC/C(C)=C/CC/C(C)=C/CC/C(C)=C/CC/C(C)=C/CC/C(C)=C/CC/C(C)=C/CC/C(C)=C/CC/C(C)=C/CO | 2% | -21%
COc1ccc(C(Cl)=C(c2ccc(OC)cc2)c2ccc(OC)cc2)cc1 | ? | 3.2µM*!
COC(=O)c1c(C)c2c(c(C)c1O)OC(=O)c1c(C)c(Cl)c(O)c(Cl)c1O2 | -23% | 2.5µM*
CC(C)(Sc1ccc(CCN(CCCCC2CCCCC2)C(=O)NC2CCCCC2)cc1)C(=O)O | -4% | 45µM*!
COC(=O)C1=C(C)NC(C)=C(C(=O)OCCSc2ccccc2)[C@@H]1C | 17% | ?
CN(C)c1ccc(/C=C/c2ccnc3ccccc23)cc1Cl | 13% | ?
COC(=O)C1=C(C)NC(C)=C([N+](=O)[O-])[C@@H]1c1ccccc1C(F)(F)F | -14% | 40µM*
Nc1cccc2c(N)cccc12 | 29% | ?
CC(C)[C@@H]1CC[C@@H](C)C[C@H]1OC(=O)c1ccccc1O | -6% | 4%
O=C1NC(=O)/C(=C/c2ccc(-c3ccc(F)cc3O)o2)S1 | -14% | 7.9µM*
COc1ccc(C(=O)c2ccc(C)cc2)c(O)c1 | -7% | ?
COCCn1c(=O)cnc2cnc(Oc3cccc(Cl)c3)nc21 | -14% | -10%
COC(=O)[C@H]1[C@@H]2C[C@@H]3c4[nH]c5ccccc5c4CCN3C[C@H]2CC[C@H]1O | -3% | -7%
CN(Cc1ccco1)c1nc(-c2cccc(C#N)c2)nc2ccccc12 | 100µM* | -12%
Cc1nn(-c2ccc(F)cc2)c(C)c1CNC(=O)c1ccc(-n2cc(NC(=O)c3ccoc3)cn2)cc1 | -14% | -16%
CC(C)=CCC/C(C)=C/CC/C(C)=C/CO | -16% | 45µM*!
COc1ccc2c(c1)-c1nc(-n3ncc(C(=O)NC[C@@H]4CCCN5CCCC[C@H]45)c3C)ncc1CC2 | 5% | -5%
COc1cc(C)c(CN2CCOc3ccc(C(O)c4cccnc4)cc3C2)cc1C (centres undefined) | 6% | -22%
O=C(CN1CCN(Cc2ccc3c(c2)OCO3)CC1)N1c2ccccc2Sc2ccccc21 | 11% | -23%
O=c1c(-c2cccs2)nc2cnc(N3CCOCC3)nc2n1Cc1ccc(F)cc1 | 1% | -1%
O=C1NC(=O)/C(=C/c2ccc3nccnc3c2)S1 | -8% | -12%
COc1ccccc1C(=O)N[C@@H]1c2ccccc2C2(CCN(Cc3c(O)cccc3OC)CC2)[C@H]1O | -5% | -10%
CC(C(=O)O)c1cccc(Oc2ccccc2)c1 (centres undefined) | 5% | -19%
Cc1sc(N)c(C(=O)c2cccc(C(F)(F)F)c2)c1C | -44% | 56µM*
O=C(O)COc1ccc(C(=O)c2cccs2)c(Cl)c1Cl | -12% | -6%
CCC(C)[C@H]1COCCS(=O)(=O)N1Cc1ccccc1F (some centres undefined) | -52% | ?
COc1cc(-c2cccc(OC)c2OC)cc2c1OCCN(Cc1cn[nH]c1-c1ccc(Cl)cc1)C2 | 3% | ?

Bioassay records: PubChem BioAssay, National Center for Advancing Translational Sciences (NCATS)
